Measurements as given in PubChem BioAssay AID624491 (Broad Institute, 2012).
Out of some 1,800 compounds screened, about 1,400 (78%) were called active. Inconclusive results (about 2%) are left out.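 The calls were made as follows: active = fitted curve crossing a set activation limit at or below the highest valid dose tested; inconclusive = flat fit at 30 to 70% activation, or poor fit; inactive = the rest, including signal decreases.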 The set was probably picked from earlier hits. Not all results are given here. Potency and affinity values are given separately.

Assay: N-linked glycosylation inhibitors, luciferase reporter, dose response, D54 ERlucT cells, luminescence, cherry-picks (AID 624491);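 also: signal gain reflects blocked N-linked glycosylation of a luciferase reporter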
Details: 24 h, 100% = twice neutral-control luminescence; series mostly up to 19.5 µM

Activation (NLG inhibition), inactive:
COc1ccc(NC(=O)C2Cc3c(-c4ccc5c(c4)OCO5)ccnc3O2)cc1 (stereo not given)
O=C(O)c1ccccc1OC(C(=O)Nc1cc(Cl)cc(Cl)c1)c1ccccc1 (stereo not given)
CCOc1cc(S(=O)(=O)NCc2ccc(OC)cc2)c(OCC)cc1-n1cnnn1
CCOc1ccc2c(c1)C(=NNC(=O)c1ccncc1)c1cc(OCC)ccc1-2
O=C(Nc1cccc(C(F)(F)F)c1)c1sc(Cl)nc1C(F)(F)F
Cc1cc(O)c(NC(=O)c2cc([N+](=O)[O-])ccc2Cl)cc1C
O=C(Cc1cccs1)NCCS(=O)(=O)N1CCN(c2ccccc2F)CC1
CCc1ccc(NC(=O)Cn2c(=O)n(CCC(=O)NC3CCN(Cc4ccccc4)CC3)c(=O)c3ccccc32)cc1
CNC(=O)COC(=O)c1ccccc1C(=O)c1ccc(Cl)c([N+](=O)[O-])c1 11% [at 1.2 µM]
CCCn1c2ccccc2c2cnn(CC(=O)NC3CCCC(C)C3C)c(=O)c21 (stereo not given)
COc1ccc(CN(C(=O)c2ccc(CN3CCOCC3)o2)C(C(=O)NCC2CCCO2)c2ccc(F)cc2)cc1 (stereo not given)
O=C1OC(c2ccc(F)cc2)CC1CN1CCOCC1 (stereo not given)
Nc1c(C(=O)c2ccccc2)sc2nsc(SCCN3CCOCC3)c12
COC(=O)Nc1ccc(S(=O)(=O)N2CCCc3ccccc32)cc1
CCOc1ccc2[nH]c(=O)c(CN(Cc3ccc(F)cc3)C(=O)c3ccco3)cc2c1
O=C(N/N=C/c1cccnc1)c1cc(-c2ccc(Br)cc2)nc2ccccc12
COc1ccc(CN2C(=O)C(C)Nc3ncnc(N4CCc5ccccc5C4)c32)cc1 (stereo not given)
CC1Nc2ncnc(N3CCc4ccccc4C3)c2N(Cc2ccc(Br)cc2)C1=O (stereo not given)
Cc1cccc2[nH]c3c(N4CCC5(CC4)OCCO5)ncnc3c12
COc1ccc(Cn2c(=O)c3[nH]cnc3n(-c3ccccc3C)c2=O)cc1
O=C(Nc1ccccc1)N1CCC(c2nc(-c3ccc(S(=O)(=O)N4CCOCC4)cc3)no2)CC1
COc1cc(/C=C/C(=O)c2ccc(Cl)s2)cc(OC)c1O
COc1ccc(/C=C/C(=O)c2ccc3c4c(cccc24)CC3)cc1
COc1cc(O)c(C(=O)/C=C/c2ccccc2)c(OC)c1
CN1C/C(=C\c2ccc(N3CCOCC3)cc2)C(=O)/C(=C/c2ccc(N3CCOCC3)cc2)C1
COc1ccc(/C=C2\CN(Cc3ccccc3)C/C(=C\c3ccc(OC)cc3)C2=O)cc1
CCOc1ccc(/C=C/C(=O)c2ccccc2)cc1OC
COc1ccc(C(=O)/C=C/c2ccc(OC3CSC3)cc2)cc1OC
COc1ccc(OC)c(-c2nnc3n2N=C(c2ccc(OC)c(OC4CCCC4)c2)CS3)c1
COc1ccc(C2=Nn3c(nnc3-c3ccc(OC)cc3)SC2)cc1
COc1ccc(C2=Nn3c(nnc3-c3ccco3)SC2)cc1
COc1ccc2nc(-c3ccco3)c(-c3ccco3)nc2c1
O=S1(=O)C=CC(Nc2cccc(Cl)c2)C1 (stereo not given)
O=C(CSc1nc2nc(-c3cccs3)cc(C(F)(F)F)c2c(=O)[nH]1)C(F)(F)F
Cc1ccc(C)n1-c1ccc(C(=O)/C=C/N(C)C)cc1
Cc1ccc(-c2cc(NC(=O)CCl)n(-c3ccccc3)n2)cc1
CCOc1ccccc1NC(=O)Cn1nnc(C(=O)NCc2ccc3c(c2)OCO3)c1N
COc1cc(Cl)c(C)cc1NC(=O)CN1CCN(C(=O)C2CC2)CC1
COc1ccc(NC(=O)C2Cc3c(-c4cccc(C(C)=O)c4)ccnc3O2)cc1 (stereo not given)
CCNC(=O)COc1ccc(/C=C2\COc3ccccc3C2=O)cc1OC
CN(Cc1ccc(Cl)s1)C(=O)CCl
CCN(CC(=O)NCc1ccc(F)cc1)C(=O)/C=C/c1ccc(OC)c(S(=O)(=O)NC(C)C)c1
CN1C(=O)c2cccc3c(S(=O)(=O)Nc4ccccc4F)ccc1c23
CCN(CC)CCCNC(=O)c1cc2c(=O)n(CC)c3ccccc3c2s1
COc1cc(C2=NOC(C(=O)NCc3cccs3)C2)cc(OC)c1OC (stereo not given)
CCOC(=O)Nc1c2ccccc2nc2ccccc12
O=C(O)c1ccc(CN2C(=O)c3cccc4c([N+](=O)[O-])ccc(c34)C2=O)cc1
Cc1noc(C)c1COc1ccc(C(=O)NNC(=O)c2ccccc2)cc1
CC[C@@]1(c2ccccc2OC)ON(c2ccccc2C(F)(F)F)C1=O
COc1ccccc1C1=NOC(COc2ccc3c(C)cc(=O)oc3c2)C1 (stereo not given)
COc1cccc(C(=O)Nc2ncc3c(n2)CC(c2ccc(OC)cc2OC)CC3=O)c1 (stereo not given)
Cc1nc2c3cc(F)ccc3n(CCN3CCCCC3)c2s1
NNC(=O)c1ccc2nc(-c3ccc(Br)cc3)cn2c1
Cc1ccc(-c2cc(C(=O)N/N=C/c3c[nH]c4ccccc34)[nH]n2)cc1
COc1ccc(CCn2c(=N)c(C(=O)NC3CCCC3)cc3c(=O)n4ccccc4nc32)cc1OC
COc1cc2cc(C(c3nnnn3C(C)(C)C)N3CCc4ccccc4C3)c(=O)[nH]c2cc1OC (stereo not given)
Cc1cccc(N2CCN(C(=O)c3ccc(Cl)c(S(=O)(=O)NCc4ccco4)c3)CC2)c1C
C=CCN(CC=C)C(=O)CN1C(=O)NC(C)(c2ccc3cc(OC)ccc3c2)C1=O (stereo not given)
NC(=O)/C=C\C(=O)Nc1cccc(C(F)(F)F)c1
O=S(=O)(Nc1cccc2cccnc12)c1ccc(S(=O)(=O)N2CCCC2)cc1
CCN(CC)C(=O)CSc1nc2c(sc(=S)n2-c2ccccc2)c(=O)n1Cc1ccco1
Cc1cc(NC(=O)CSc2nc(C3CC3)nc3sc(C)c(C)c23)no1
COc1ccc(N(CC(=O)Nc2cc(Cl)ccc2OC)S(=O)(=O)c2c(C)noc2C)cc1
Cc1cc(Br)ccc1NC(=O)CCCOc1cc(=O)n(C)c2ccccc12
N#Cc1c(NC(=O)c2cnccn2)sc2c1CCCC2
